Screening results deposited in PubChem by Broad Institute.
aSyn UTR act – Activators via SNCA 5'UTR binding, MLPCN | alpha-synuclein 5'UTR reporter, activators screen | activity score, % (tested at 7.5 µM), hits read low | hit rate 7.1% among 300,000 | AID 1814; in the data active = activity score below about -60%
Large screens that a line does not name were inactive. A selection follows.

CCCC(=O)Nc1nnc(/C=C/c2ccccc2)s1	aSyn UTR act -99.0
CCOc1ccc(/C=N/NC(=O)Nc2ccccc2)cc1	aSyn UTR act -120
CC(=O)Oc1ccc(-c2csc(Nc3ccc(Cl)cn3)n2)cc1	aSyn UTR act -135
Cc1ccc(C(=O)Cn2c(-c3ccccc3)noc2=O)cc1	aSyn UTR act -100
O=C(COc1cc(F)ccc1[N+](=O)[O-])Nc1cccc(Br)c1	aSyn UTR act -71
COc1ccc(-c2csc(NC(=O)c3ccccc3F)c2C(=O)O)cc1	aSyn UTR act -89.5
O=C(Nc1nc2c(F)cc(F)cc2s1)C1CC1	aSyn UTR act -107
COc1ccc(NC(=O)CSc2ccc(C)cc2)cc1	aSyn UTR act -149
Cc1nc(C)c(-c2csc(Nc3cccc(O)c3)n2)s1	aSyn UTR act -156
COc1ccccc1C(=O)CSc1ccccn1	aSyn UTR act -95
N/C(=N\OC(=O)c1ccco1)c1cccnc1	aSyn UTR act -78
O=c1c(O)c(-c2cccs2)oc2ccc(Cl)cc12	aSyn UTR act -75
Brc1ccc(-c2nc(N/N=C/c3cccnc3)c3ccccc3n2)cc1	aSyn UTR act -92
CCN1CCc2nc(NC(=O)c3ccc4c(c3)OCCO4)sc2C1	aSyn UTR act -83
O=C(NCc1cccnc1)/C(=C/c1ccc(-c2ccc(Cl)cc2)o1)S(=O)(=O)c1ccccc1	aSyn UTR act -79
COc1ccc(C(=O)NCCn2ccc3ccccc32)cc1	aSyn UTR act -131
Cc1ccc(C2CN=NC23CCc2ccccc2C3=O)cc1 (configuration not stated)	aSyn UTR act -80
Cc1cc2ccccc2n1CCNC(=O)c1cccs1	aSyn UTR act -121
O=C(/C=C/NNC(=O)c1ccc(Cl)cc1)c1ccccc1	aSyn UTR act -77
COc1cc(C)c(Cl)c(C)c1S(=O)(=O)NC1CC(C)(C)NC(C)(C)C1	aSyn UTR act -159.9
N/C(=N\OC(=O)CCCc1ccccc1)c1ccccc1Cl	aSyn UTR act -98
CCSc1nnc(NC(=O)c2ccccn2)s1	none
COc1cc2[nH]c3ccccc3c2cc1C	aSyn UTR act -65
Cc1ccc(C(=O)c2cc([N+](=O)[O-])ccc2N2CCOCC2)c(C)c1	none
Cc1ccccc1OCc1nc2ccccc2c(=O)n1N	aSyn UTR act -113
O=C(N/N=C/c1ccccc1Cl)c1n[nH]c2c1CCCC2	none
COc1ccc(N=C2S/C(=C\c3ccc(N4CCOCC4)o3)C(=O)N2CCc2c[nH]c3ccccc23)cc1	aSyn UTR act -113
O=C1S/C(=C\C=C\c2ccco2)C(=O)N1c1ccccc1	aSyn UTR act -217
Cc1[nH]c2ccccc2c1-c1nc2ccccc2[nH]c1=O	aSyn UTR act -62.8
O=C(Nc1ccc(N2CCOCC2)c(Cl)c1)c1ccc(Br)o1	aSyn UTR act -253
CC(C)(C)C1CCC(C(=O)Nc2nccs2)CC1 (configuration not stated)	aSyn UTR act -102
Cc1cccc(NC(=O)c2ccc(NCC3CCCO3)c([N+](=O)[O-])c2)n1 (configuration not stated)	aSyn UTR act -121
CCn1c(C)nc2cc(C(=O)N/N=C(\C)c3ccccc3O)ccc21	aSyn UTR act -143
COc1ccc(OC)c(/C=C/C(=O)c2ccc3c(c2)OCCO3)c1	aSyn UTR act -155.8
Cc1cccc(NC(=O)c2ccc(N3CCOCC3)c([N+](=O)[O-])c2)n1	aSyn UTR act -114.7
O=C1/C(=C/Nc2ccc3c(c2)OCO3)CCc2ccccc21	none
COc1ccc2cc[nH]c2c1	none
CN(C)c1ccc(NC(=O)c2ccc3nc[nH]c3c2)cc1	aSyn UTR act -126
S=C(c1ccc(-c2ccc(Cl)cc2Cl)o1)N1CCCCC1	aSyn UTR act -208.2
COc1ccc(C(=O)/C=C/Nc2cc(C)on2)cc1	aSyn UTR act -94
Cc1ccc(-c2csc(NC(=O)/C=C/c3ccco3)c2C(=O)O)cc1	aSyn UTR act -79.0
COC(=O)c1cccc(CSc2nnc(C)s2)c1	aSyn UTR act -81.9
COc1ccccc1Nc1ccc([N+](=O)[O-])cn1	aSyn UTR act -74
COc1ccc(C(=O)C(OC(=O)c2ccccc2Cl)c2ccccc2)cc1 (configuration not stated)	aSyn UTR act -104
O=C1CCC2S/C(=C/Nc3ccc(C(F)(F)F)cc3)C(=O)N12 (configuration not stated)	none
CCn1ncc(Br)c1C(=O)Nc1ccc(C(C)C)cc1	aSyn UTR act -79
C=CCNCCCCOc1ccc(OCc2ccccc2)cc1	aSyn UTR act -79.8
C(=N\Nc1nc2ccccc2[nH]1)/c1ccc2c(c1)OCO2	aSyn UTR act -222
CN(CC(=O)Nc1ccc(Cl)c(S(=O)(=O)N(C)C)c1)Cc1ccccc1	aSyn UTR act -109.3
Cc1ccc(-c2noc(/C=C/c3ccccc3)n2)cc1	aSyn UTR act -201.9
Cc1ccc(-c2[nH]n3c(=O)c4c(nc3c2C)CCCC4)cc1	aSyn UTR act -75
COc1ccc2c(c1OC)C(=O)N(c1nccs1)C2	aSyn UTR act -110.8
O=C(Nc1ccc2nc(-c3ccco3)[nH]c2c1)c1ccco1	aSyn UTR act -117.5
CSc1ccc(CC(=O)N2CCC(n3nccc3NC(=O)C3CC3)CC2)cc1	aSyn UTR act -116.4
Cc1ccc2sc(N(CCCN(C)C)C(=O)c3ccc(S(=O)(=O)N(C)Cc4ccccc4)cc3)nc2c1C	aSyn UTR act -72.8
O=C(Nc1ccc2c(c1)OCCO2)c1ccc(Br)o1	aSyn UTR act -114
O=C(N/N=C/c1cc2c3c(c1O)CCCN3CCC2)c1ccccc1O	none
Cc1ccc2c(c1)c(C)c(C)n2CC(O)Cn1nnc2ccccc21 (configuration not stated)	aSyn UTR act -70.1
N#CC1=C(N)Nc2nc3ccccc3n2C1c1ccc(F)cc1 (configuration not stated)	aSyn UTR act -117
Cc1ccc(-c2csc(NC(=O)C3=COCCO3)n2)cc1	aSyn UTR act -168.9
CN(C)c1ccc(/C=C2/SC(=O)N(CCN=C3NS(=O)(=O)c4ccccc43)C2=O)cc1	aSyn UTR act -66.0
Cc1cc(NC(=O)c2oc3ccccc3c2C)ccc1-n1cnnn1	aSyn UTR act -124
CC1CCC(NC(=O)C2CCN(c3c4c(nc5ncnn35)CCC4)CC2)CC1 (configuration not stated)	aSyn UTR act -64.6
Nc1c(C(=O)NCCc2ccccc2)nnn1Cc1ccccc1	aSyn UTR act -75.1
CC(=O)N1N=C(c2ccc(C)cc2)OC1c1ccc(C)cc1 (configuration not stated)	aSyn UTR act -129
Cn1cc([N+](=O)[O-])c(C(=O)Nc2nc(-c3ccc(Cl)cc3)cs2)n1	none
COc1ccc(CNc2ncccc2[N+](=O)[O-])cc1	aSyn UTR act -80
CN1N=C(/C=C/c2ccccc2)CCC1=O	aSyn UTR act -134.3
Cc1csc(SCC(=O)c2cc(C)n(Cc3cccs3)c2C)n1	none
CCc1ccc(NC(=O)C(=O)NCc2ccccn2)cc1	aSyn UTR act -144
CNC(=O)c1c(Br)cnn1-c1ccc(C)cc1	aSyn UTR act -158
C(=C\c1nc(N2CCCCCC2)c2ccccc2n1)/c1ccccc1	aSyn UTR act -71
O=C(NCCc1c[nH]c2ccccc12)C(=O)Nc1ccccc1	aSyn UTR act -65.3
FC(F)(F)c1cccc(-c2ccc(-c3csnn3)o2)c1	aSyn UTR act -85
Cn1c(N/N=C/c2cc3ccccc3nc2Cl)nc2ccccc21	aSyn UTR act -127.0
